# Source: the supplement of paper PMC12636033
# ± gives the standard deviation of the averaged measurements. Over roughly 33,000 sequences, “E-score (rank enrichment, -0.5 to 0.5)” has its median near -0.0028; the highest 2% begin near 0.23. This excerpt belongs to a sample that is enriched for the highest values.
# Test system: 2Sb-muMax20 (muMax20 with two 1,3-bis(methyl)benzene Cys staples, A13C/A17C and Q88C/A92C, C-terminal Lys)
# Experiment: PBM 8-mer E-score (E-score (rank enrichment, -0.5 to 0.5)); higher = stronger preferential binding
# Description: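 Protein binding microarray (universal PBM chip covering all 10-mers in fixed probe flanks) with chemically synthesized human Max(13-93) bHLH-LZ analogs (not full-length Max) bearing noncanonical residues (hArg, Tha, Aib, Nle at 65) and aromatic Cys staples. Read-out per 8-mer (and its reverse complement): E-score (rank-based enrichment, -0.5 to 0.5) and Z-score of median probe intensity.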
row,Sequence,PBM 8-mer E-score
1,AGCGAACC,-0.0262 ± 0.033
2,TCCCCTCA,0.247 ± 0.0079
3,ATTACACC,0.254 ± 0.06
4,CGAATCAG,-0.163 ± 0.065
5,CTTAACAC,0.173 ± 0.015
6,ATCTACTA,0.243 ± 0.026
7,AATATTTA,0.201 ± 0.0076
8,GATACTCC,-0.0231 ± 0.06
9,TTGTACAA,0.29 ± 0.033
10,AGCAGAGG,-0.0143 ± 0.0075
11,ACATATCA,0.2689 ± 0.00057
12,ATTGATCA,0.0679 ± 0.039
13,GATGGACC,-0.139 ± 0.026
14,AGTGACTG,-0.0977 ± 0.053
15,ACCCCAAT,0.344 ± 0.025
16,TACGAGGA,0.169 ± 0.069
17,AAACGATA,0.0414 ± 0.058
18,CGCGGGGA,0.0556 ± 0.023
19,GAGACGCA,0.0251 ± 0.025
20,ATAAAAAT,0.136 ± 0.028
21,AGAAATAC,0.0203 ± 0.03
22,ACATTCCA,-0.0113 ± 0.025
23,AAAAAGTT,0.16 ± 0.014
24,GGGAATAA,0.273 ± 0.024
25,AAACTAGA,0.08188 ± 0.00023
26,CGACGCCC,9e-05 ± 0.053

row,Sequence,PBM 8-mer E-score
1,AATAACCG,0.0384 ± 0.018
2,ATTTGGGC,0.102 ± 0.069
3,AAAATATA,0.178 ± 0.027
4,GTCAATTA,-0.0609 ± 0.042
5,ACAGAAAG,0.278 ± 0.04
6,CATATATC,0.13 ± 0.055
7,ACTGGCGA,-0.0221 ± 0.033
8,ATATGAAC,0.111 ± 0.0082
9,AAGACCTA,0.0674 ± 0.017
10,GCCAACTA,0.0147 ± 0.076
11,GCCCCACC,0.289 ± 0.051
12,CACTGCGG,-0.115 ± 0.052
13,GAACCACC,-0.0303 ± 0.047
14,CGTTGCTC,-0.0317 ± 0.009
15,AGCTCTAG,-0.0829 ± 0.017
16,AGCGATCC,-0.145 ± 0.057
17,AACCCAAT,-0.0928 ± 0.095
18,TCCGTCGA,-0.0858 ± 0.034
19,CAAAGGAA,0.047 ± 0.054
20,CCCGTGCG,-0.206 ± 0.01
21,CCTTCACA,0.298 ± 0.014
22,ATTGTCTC,-0.0946 ± 0.028
23,AGCACCTC,0.00592 ± 0.042
24,CCCCGTCA,0.0912 ± 0.04
25,CATATCCG,0.0256 ± 0.071
26,CGGCGGGA,-0.205 ± 0.01

row,Sequence,PBM 8-mer E-score
1,CTGGTGGA,-0.184 ± 0.0071
2,ATCAAACG,-0.0315 ± 0.075
3,ACTCCCAA,0.141 ± 0.025
4,AGCAGCGA,-0.182 ± 0.0055
5,CAATAAAC,0.0373 ± 0.052
6,AATAGTTA,0.166 ± 0.0059
7,CGAAATTA,-0.0924 ± 0.033
8,AGCACGTG,0.431 ± 0.0076
9,CATCTACA,0.137 ± 0.025
10,CAGCTGAA,-0.0746 ± 0.0082
11,ACCCAAGT,0.282 ± 0.052
12,AATTATTG,0.262 ± 0.017
13,CCTACCCC,0.248 ± 0.062
14,AGCGAAAA,0.212 ± 0.006
15,AATAATTA,0.269 ± 0.06
16,TACTATAA,0.239 ± 0.017
17,CACATTTC,0.141 ± 0.013
18,TAATATAA,0.152 ± 0.00074
19,GATGGGTA,0.246 ± 0.021
20,AGCGTATG,0.0491 ± 0.018
21,AGACGTAA,0.0336 ± 0.059
22,ACTCTTTG,0.0269 ± 0.0091
23,CCTGAGCC,-0.241 ± 0.074
24,ACTTAAGT,0.246 ± 0.033
25,ATGGGGGA,0.071 ± 0.032
26,CACATGAA,0.125 ± 0.0092

row,Sequence,PBM 8-mer E-score
1,GCATAATA,0.195 ± 0.083
2,CTGGCGCA,-0.166 ± 0.074
3,ACACGTGC,0.409 ± 0.0079
4,TCCCATAA,0.0657 ± 0.052
5,CACGTGAG,0.186 ± 0.016
6,GGTGTCCA,0.00348 ± 0.039
7,CAATCACA,0.0918 ± 0.051
8,CAACCCCC,-0.167 ± 0.046
9,CCCTACGC,0.0539 ± 0.023
10,CACGTGTC,0.366 ± 0.032
11,AAGCCCCG,0.0771 ± 0.022
12,AATTAAGA,0.216 ± 0.038
13,AATAGTTC,0.0849 ± 0.052
14,CATGTCGA,-0.00545 ± 0.041
15,ACCCCTAA,0.218 ± 0.037
16,CCACCCTC,0.234 ± 0.036
17,AACGAGGA,0.239 ± 0.015
18,AGAAATAT,0.0844 ± 0.12
19,CACGCGGA,0.28 ± 0.036
20,AATTGCTG,0.0578 ± 0.078
21,CCCAATTC,0.247 ± 0.0082
22,GACATACC,-0.168 ± 0.044
23,ACTATATA,0.285 ± 0.058
24,ATAAATTG,0.165 ± 0.082
25,CATTGTAC,0.238 ± 0.031
26,CATGTTTA,0.239 ± 0.024

row,Sequence,PBM 8-mer E-score
1,AACAAATA,0.269 ± 0.024
2,AGCTTCTC,0.245 ± 0.00095
3,GAAGGAGA,0.278 ± 0.031
4,AAAATCTA,0.00391 ± 0.078
5,AAGGTAAG,-0.0254 ± 0.00071
6,AAACTTGC,0.254 ± 0.025
7,TGACCCCA,0.111 ± 0.032
8,AAACACGC,0.0985 ± 0.012
9,CCTGACCC,-0.146 ± 0.077
10,AACGTGCG,0.152 ± 0.016
11,CCAGGGGG,-0.31 ± 0.076
12,TATATAAA,0.177 ± 0.052
13,ATTGTTTC,0.248 ± 0.046
14,GGGCATCA,0.0183 ± 0.046
15,TCGGACGA,-0.0961 ± 0.011
16,AAAGCGGA,0.0459 ± 0.0043
17,AGACCGCC,-0.0551 ± 0.0086
18,ACTGTTAG,-0.0514 ± 0.065
19,GACCCCAA,0.129 ± 0.058
20,CCGATTGA,-0.00849 ± 0.0099
21,ATGGCCAG,0.113 ± 0.0052
22,TATTAATA,0.296 ± 0.027
23,ACACATGA,-0.0128 ± 0.068
24,ATACATTG,0.17 ± 0.021
25,CACTTAAG,0.0265 ± 0.011
26,AGCGACCG,-0.22 ± 0.0069

row,Sequence,PBM 8-mer E-score
1,CTTTACGA,-0.11 ± 0.061
2,CAAAACGA,0.103 ± 0.0049
3,GAGATGCA,0.113 ± 0.076
4,GATGATTA,-0.00815 ± 0.038
5,CGCATGCA,0.171 ± 0.028
6,CATCCATG,-0.0304 ± 0.072
7,GTGATCAA,-0.00195 ± 0.013
8,GCATCTGA,-0.135 ± 0.0046
9,AAATAATA,0.149 ± 0.025
10,GTCATTAA,0.269 ± 0.035
11,AACATATA,0.237 ± 0.031
12,AATAACTA,0.151 ± 0.013
13,CATCGTTC,-0.12 ± 0.012
14,AGGTAAAG,0.2635 ± 0.0021
15,CCTACCCG,-0.0857 ± 0.0032
16,ATAAATTA,0.307 ± 0.014
17,CCCACGCG,0.221 ± 0.031
18,GCACACGA,-0.00209 ± 0.0015
19,GCTCTGGA,-0.0441 ± 0.02
20,GTAAGGGA,-0.0384 ± 0.016
21,CAGTTTGA,-0.0513 ± 0.03
22,CTAACAAG,0.0426 ± 0.045
23,ATTAATTA,0.263 ± 0.034
24,ACACACAA,0.0979 ± 0.013
25,CAATGAGC,-0.0934 ± 0.018
26,ATAAGTAT,0.125 ± 0.033

row,Sequence,PBM 8-mer E-score
1,AGTAACCC,0.0955 ± 0.019
2,GGACCAGA,-0.2186 ± 0.0017
3,CAGTTAAC,0.0298 ± 0.036
4,CACCGAGG,-0.221 ± 0.014
5,GCAGAAAA,0.0213 ± 0.046
6,CAGGACCA,-0.196 ± 0.036
7,ATTACTAC,0.296 ± 0.011
8,CATGATTC,0.0849 ± 0.046
9,GCCCACAC,0.0967 ± 0.059
10,CTCCCGGC,-0.268 ± 0.0042
11,CGGGGGTA,0.0309 ± 0.084
12,GAACATAA,0.198 ± 0.058
13,CATAGGAA,0.0608 ± 0.002
14,TATCCAAA,0.103 ± 0.028
15,GTGCCGCA,-0.0229 ± 0.078
16,GAACGATA,0.0756 ± 0.039
17,CCCCGCCA,0.309 ± 0.031
18,GCTGGGAA,-0.192 ± 0.031
19,ACTCCCCC,-0.192 ± 0.053
20,CGGATAAA,0.0371 ± 0.069
21,TCCTGCGA,-0.0443 ± 0.016
